Reference: PubChem BioAssay (NCATS)
Records with an inconclusive call do not appear. Where a call stands in place of a potency, no number is given. The source made the active and inactive calls. The call rests on the fitted dose curve; in most records, active means well fitted inhibition curve with a large enough effect; inconclusive means small, poorly fitted or top-dose-only effect; inactive means flat fitted curve, though single readings scatter.

How the values were obtained:
[1] = molecular target: Glutathione peroxidase 1 (Homo sapiens) (UniProt P07203); test: Primary qHTS Assay for Inhibitors of Recombinant Selenoprotein Glutathione Peroxidase 1 (GPX1) (AID 1845191)
Chain of Glutathione peroxidase 1 (Homo sapiens) (P07203 whole entry, looked up): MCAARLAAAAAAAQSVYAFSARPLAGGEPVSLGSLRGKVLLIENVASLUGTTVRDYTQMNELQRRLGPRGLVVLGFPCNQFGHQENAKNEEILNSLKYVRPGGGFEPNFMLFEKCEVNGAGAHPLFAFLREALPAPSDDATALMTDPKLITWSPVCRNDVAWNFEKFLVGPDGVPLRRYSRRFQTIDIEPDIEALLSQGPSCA
Method in brief: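 Recombinant GPX1 (10 nM final) was preincubated with compound for 30 min at room temperature, then reacted with 1 mM GSH, 0.5 mM CHP, 0.5 mM NADPH and 100 nM glutathione reductase; NADPH fluorescence (340/450 nm) was read at 0 and 15 min.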

[2] = molecular target: Phospholipid hydroperoxide glutathione peroxidase GPX4 (Homo sapiens) (UniProt P36969); test: Primary qHTS Assay for Inhibitors of Recombinant Selenoprotein Glutathione Peroxidase 4 (GPX4) (AID 1845192)
Chain of Phospholipid hydroperoxide glutathione peroxidase GPX4 (Homo sapiens) (P36969 whole entry, looked up): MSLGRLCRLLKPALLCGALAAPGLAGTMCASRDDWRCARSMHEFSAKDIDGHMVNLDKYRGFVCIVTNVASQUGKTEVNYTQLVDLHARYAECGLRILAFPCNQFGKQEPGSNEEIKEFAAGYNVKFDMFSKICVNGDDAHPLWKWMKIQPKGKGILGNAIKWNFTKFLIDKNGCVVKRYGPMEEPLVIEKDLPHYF
Method in brief: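 GR-coupled readout: 100 nM GR, 1 mM GSH, 0.5 mM NADPH; NADPH fluorescence (ex 340/em 450 nm) read at t=0 and after 15 min RT. GPX4 200 nM, preincubated 30 min with compound; substrate 0.5 mM CHP.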
Further: nearly all actives have a fitted effect of over 65% in size.

SMILES | Potency [1] | Potency [2]
Clc1ccc2c(c1)CCc1cccnc1C2=C1CCNCC1 | inactive | inactive
COc1cc2c(cc1OC)[C@@H]1CC(=O)[C@@H](CC(C)C)CN1CC2 | inactive | inactive
CN(C)CC/C=C1\c2ccccc2Sc2ccc(Cl)cc21 | inactive | inactive
O=C(OCCOCCO)c1ccccc1Nc1cccc(C(F)(F)F)c1 | inactive | inactive
O=C(CCCN1CCC(O)(c2ccc(Br)cc2)CC1)c1ccc(F)cc1 | inactive | inactive
CCCOC(C(=O)OC1CCN(C)CC1)(c1ccccc1)c1ccccc1 | inactive | inactive
COC(=O)CCc1ccc(OCC(O)CNC(C)C)cc1 (stereo unspecified) | inactive | inactive
COc1ccc(OC)c(C(O)CNC(=O)CN)c1 (stereo unspecified) | inactive | inactive
COCc1c(C(C)C)nc(C(C)C)c(/C=C/[C@@H](O)C[C@@H](O)CC(=O)O)c1-c1ccc(F)cc1 | inactive | inactive
CC(=O)Nc1c(I)cc(I)c(C(=O)O)c1I | inactive | inactive
CCCCOc1ccc(OCCCN2CCOCC2)cc1 | inactive | inactive
O=c1c(-c2ccccc2)c1-c1ccccc1 | inactive | inactive
Cc1ccccc1C(=O)Nc1ccc(C(=O)N2CCCC(N(C)C)c3ccccc32)cc1 (stereo unspecified) | inactive | inactive
